Experimental data taken from the supplement of paper PMC3545927.
Some of the results follow. The hit rate among all sequences tested is not known here.

B1: HC198 (peptide)
chain: CATWAQPGYPAGNASASA
B2: FS-2116 (peptide)
chain: CAWWARSVGGAGNASASA
B3: FS-1758 (peptide)
chain: CARNKRSHSGAGNASASA
B4: FS-3008 (peptide)
chain: CARNKRPTFLAGNASASA
B5: FS-2497 (peptide)
chain: CARNKKSKMDAGNASASA
B6: FS-2282 (peptide)
chain: CARNKKQNSQAGNASASA
B7: FS-1910 (peptide)
chain: CARNKRFYGGAGNASASA
B8: FS-2434 (peptide)
chain: CARNKKSIAVAGNASASA
B9: HC2226 (peptide)
chain: CAEVVTSTMVAGNASASA
B10: FS-2729 (peptide)
chain: CARNKRSKSNAGNASASA
B11: FS-1862 (peptide)
chain: CARNKRDTMVAGNASASA
B12: FS-2120 (peptide)
chain: CAFRKRSHSKAGNASASA
B13: FS-1911 (peptide)
chain: CARNKRSTQIAGNASASA
B14: HC2007 (peptide)
chain: CAVFCCSMSYAGNASASA
B15: HC1839 (peptide)
chain: CAPTPCSGSWAGNASASA
B16: HC390 (peptide)
chain: CACRPLTDFDAGNASASA
B17: HC2321 (peptide)
chain: CANVPCHRPSAGNASASA
B18: HC377 (peptide)
chain: CALNTGWLAGAGNASASA
B19: HC2554 (peptide)
chain: CASTPCSAKLAGNASASA
B20: HC538 (peptide)
chain: CANAASLAGTAGNASASA
B21: HC1001 (peptide)
chain: CAVIVGRVVLAGNASASA
B22: FS-2124 (peptide)
chain: CALRRRGPGKAGNASASA
B23: FS-509 (peptide)
chain: CATKRRNQRDAGNASASA
B24: FS-459 (peptide)
chain: CALRRRCQRDAGNASASA
B25: HC1303 (peptide)
chain: CALPVWARPDAGNASASA
B26: FS-343 (peptide)
chain: CAKPMRQQRDAGNASASA
B27: FS-652 (peptide)
chain: CAFPNRDQRDAGNASASA
B28: FS-56 (peptide)
chain: CALRRVLRRDAGNASASA
B29: HC1867 (peptide)
chain: CATTFCSGSWAGNASASA
B30: HC1061 (peptide)
chain: CALTTSQTLLAGNASASA
B31: HC1594 (peptide)
chain: CAIYGACYSIAGNASASA
B32: HC679 (peptide)
chain: CARGLLGCIIAGNASASA
B33: FS-205 (peptide)
chain: CAVHSRASRDAGNASASA
B34: FS-1606 (peptide)
chain: CARLARASRDAGNASASA
B35: HC2381 (peptide)
chain: CAEVPCHNPSAGNASASA
B36: FS-1504 (peptide)
chain: CAYLNRGRRSAGNASASA
B37: FS-1279 (peptide)
chain: CASGYRGRRSAGNASASA
B38: FS-1462 (peptide)
chain: CALPEAGRRSAGNASASA
B39: FS-295 (peptide)
chain: CASLARGRRSAGNASASA
B40: FS-363 (peptide)
chain: CALVSRVTRSAGNASASA
B41: FS-577 (peptide)
chain: CAYYHRHTRSAGNASASA
B42: FS-1015 (peptide)
chain: CAIPRRHTRSAGNASASA
B43: FS-869 (peptide)
chain: CASPARLARRAGNASASA
B44: FS-1414 (peptide)
chain: CASPERHTRSAGNASASA

Molecular target: furin, P09958
Experiment: furin cleavage Z-score vs untreated control; higher = more cleavage, active = 3.5 or more, inactive = 1 or less, 8 variable residues between constant flanks
Summary of the method: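 Peptides 8 residues long, fused to a cDNA oligonucleotide, were fixed to magnetic beads by the N-terminus and exposed to purified furin. The 0.01 ml reactions contained 50 mM HEPES pH 7.5 with CaCl2 and NaCl at 1:10 enzyme:substrate and ran 7.5, 15 or 30 min. For the cleavage Z-score, log counts of sequenced released DNA were compared with furin-free reactions, lowess-adjusted and scaled by median absolute deviation.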

Chain of furin, P09958 (P09958 whole entry): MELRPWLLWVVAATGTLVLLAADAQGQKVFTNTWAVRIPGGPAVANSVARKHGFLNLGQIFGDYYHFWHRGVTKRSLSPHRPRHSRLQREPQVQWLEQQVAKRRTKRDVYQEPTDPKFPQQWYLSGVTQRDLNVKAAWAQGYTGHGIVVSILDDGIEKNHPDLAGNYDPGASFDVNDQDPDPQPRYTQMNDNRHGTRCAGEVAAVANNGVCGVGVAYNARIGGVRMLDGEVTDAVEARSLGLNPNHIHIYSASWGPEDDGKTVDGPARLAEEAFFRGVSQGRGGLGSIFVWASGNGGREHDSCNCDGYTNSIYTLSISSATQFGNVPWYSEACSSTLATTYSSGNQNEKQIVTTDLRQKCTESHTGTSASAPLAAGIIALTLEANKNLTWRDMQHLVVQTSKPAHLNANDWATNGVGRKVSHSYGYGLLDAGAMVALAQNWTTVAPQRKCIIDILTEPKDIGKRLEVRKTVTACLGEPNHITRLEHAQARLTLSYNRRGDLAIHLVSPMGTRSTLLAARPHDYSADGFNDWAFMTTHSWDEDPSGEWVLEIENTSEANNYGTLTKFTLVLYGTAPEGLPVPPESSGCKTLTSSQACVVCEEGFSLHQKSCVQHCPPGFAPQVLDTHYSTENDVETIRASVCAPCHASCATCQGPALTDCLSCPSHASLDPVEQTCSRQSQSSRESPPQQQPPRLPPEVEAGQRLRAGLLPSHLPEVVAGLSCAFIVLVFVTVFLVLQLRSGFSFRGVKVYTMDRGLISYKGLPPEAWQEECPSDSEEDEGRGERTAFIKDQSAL

Sequence | furin cleavage Z-score (7.5 min) | furin cleavage Z-score (15 min) | furin cleavage Z-score (30 min)
B1 | -0.244 (inactive) | 0.873 (inactive) | -0.438 (inactive)
B2 | 0.297 (inactive) | 0.813 (inactive) | 1.73
B3 | 5.74 (active) | 8.23 (active) | 6.55 (active)
B4 | -0.0512 (inactive) | 0.819 (inactive) | -0.221 (inactive)
B5 | -0.56 (inactive) | -0.669 (inactive) | -0.939 (inactive)
B6 | 1.09 | -0.5 (inactive) | -0.768 (inactive)
B7 | 0.307 (inactive) | 0.312 (inactive) | 2.91
B8 | -0.82 (inactive) | 0.605 (inactive) | 1.7
B9 | 1.1 | 0.363 (inactive) | 1.25
B10 | 7.79 (active) | 9.35 (active) | 7.37 (active)
B11 | 12.3 (active) | 13.2 (active) | 10.9 (active)
B12 | -0.356 (inactive) | -1.2 (inactive) | -1.04 (inactive)
B13 | 10.5 (active) | 12.3 (active) | 10.9 (active)
B14 | -1.31 (inactive) | -1.48 (inactive) | -0.762 (inactive)
B15 | -0.934 (inactive) | -0.739 (inactive) | -1.08 (inactive)
B16 | -1.1 (inactive) | 0.259 (inactive) | -1.94 (inactive)
B17 | 0.0675 (inactive) | 0.859 (inactive) | 1.03
B18 | -0.173 (inactive) | -0.464 (inactive) | 0.636 (inactive)
B19 | 0.275 (inactive) | 1.72 | 1.78
B20 | 0.915 (inactive) | 0.0856 (inactive) | 0.369 (inactive)
B21 | -0.946 (inactive) | -1.25 (inactive) | -0.791 (inactive)
B22 | -0.105 (inactive) | -1.37 (inactive) | -1.45 (inactive)

Sequence | furin cleavage Z-score (7.5 min) | furin cleavage Z-score (15 min) | furin cleavage Z-score (30 min)
B23 | 9.77 (active) | 11 (active) | 8.15 (active)
B24 | 9.61 (active) | 9.12 (active) | 7.39 (active)
B25 | -0.876 (inactive) | -0.333 (inactive) | -0.285 (inactive)
B26 | 5.15 (active) | 5.86 (active) | 7.03 (active)
B27 | -0.191 (inactive) | -0.415 (inactive) | -0.133 (inactive)
B28 | 4.93 (active) | 4.47 (active) | 5.29 (active)
B29 | 0.273 (inactive) | 0.134 (inactive) | -0.205 (inactive)
B30 | -1.15 (inactive) | 0.0331 (inactive) | 0.232 (inactive)
B31 | 0.0718 (inactive) | 0.563 (inactive) | -0.201 (inactive)
B32 | -0.71 (inactive) | -0.595 (inactive) | -1.08 (inactive)
B33 | 6.86 (active) | 6.96 (active) | 4.81 (active)
B34 | 6.41 (active) | 5.81 (active) | 5.23 (active)
B35 | -0.125 (inactive) | 0.398 (inactive) | -1.22 (inactive)
B36 | 8.94 (active) | 11.8 (active) | 8.66 (active)
B37 | 10.4 (active) | 9.6 (active) | 8.02 (active)
B38 | -0.222 (inactive) | -0.673 (inactive) | -1.48 (inactive)
B39 | 9.48 (active) | 9.53 (active) | 7.6 (active)
B40 | 13 (active) | 12.8 (active) | 10.3 (active)
B41 | 0.662 (inactive) | 0.71 (inactive) | 1.07
B42 | 4.95 (active) | 4.88 (active) | 4.46 (active)
B43 | 0.549 (inactive) | 3.9 (active) | 4.41 (active)
B44 | 9.58 (active) | 9.61 (active) | 8.51 (active)
